Values without a mark were called inactive. For part of these data: Entries with a potency or affinity are not part of this list. Activity calls are given as the source filed them. Unless noted, no rule for the calls is given here.
Assays:
[1] = antimalarial activity against Dd2 strain (AID 2302;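 active = growth inhibition above 50% at the single 2 µM test dose, taken to imply half-maximal potency below 2 µM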;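 also: 0% = DMSO untreated growth and 100% = chloroquine plus artemisinin killed control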); details: P. falciparum Dd2 in RBCs, LDH growth readout, 72 h; at 2 µM; active compounds read high
[2] = human hepatoma cell viability loss – ATP luminescence, cytotoxicity control for P. falciparum antimalarial project, primary screen (AID 2303;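 active = inhibition above 50%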;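 also: 0% = DMSO wells and 100% = digitonin-killed cells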); details: HepG2 viability, 24-48 h, at 10 µM, active compounds read high
[3] = biological target: L-lactate dehydrogenase (Plasmodium falciparum (isolate CDC / Honduras)) (UniProt Q27743); assay: PfLDH activity inhibition – cell lysate, 3D7 strain, counter-screen for P. falciparum growth inhibition project (AID 2304);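 also: 0% = vehicle and 100% = reference inhibitor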; details: P. falciparum 3D7 crude extract, LDH APAD/NBT absorbance; at 2 µM; active compounds read high
[4] = inhibition of 3D7 malaria parasite growth – strain 3D7 (AID 2306);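 also: 0% = DMSO wells and 100% = chloroquine plus artemisinin control wells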; details: P. falciparum 3D7 erythrocytic growth, LDH absorbance, 72 h; at 2 µM; active compounds read high
[5] = biological target: Calcium-dependent protein kinase 1 (Plasmodium falciparum (isolate 3D7)) (UniProt P62344); assay: PfCDPK1 kinase inhibitors, biochemical, TCAMS library (AID 1159585; cut-off not given, nearly all actives have IC50 up to about 0.98 µM;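 also: inhibitors leave more ATP so luminescence rises with inhibition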); details: recombinant PfCDPK1, Kinase-Glo ATP depletion luminescence
[6] = biological target: Plasmodium falciparum protein kinase 6 (PK6, PF3D7_1337100) (UniProt Q8IDW1); assay: PfPK6 kinase inhibitors, biochemical, TCAMS library (AID 1159586); details: recombinant PfPK6, Kinase-Glo ATP depletion luminescence
[7] = biological target: Protein kinase 7 (PK7), Plasmodium falciparum 3D7 (PF3D7_0213400) (UniProt Q7YTF7); assay: inhibition of Plasmodium PK7 catalytic activity – biochemical, TCAMS antimalarial set, Kinase-Glo luminescence (AID 1159587); details: recombinant PfPK7, Kinase-Glo ATP depletion luminescence
[8] = biological target: Calcium-dependent protein kinase 4 (Plasmodium falciparum (isolate 3D7)) (UniProt Q8IBS5); assay: PfCDPK4 kinase inhibitors, biochemical, TCAMS library (AID 1159588; cut-off not given, nearly all actives have IC50 up to about 0.91 µM); details: recombinant PfCDPK4, Kinase-Glo ATP depletion luminescence
Calcium-dependent protein kinase 4 (Plasmodium falciparum (isolate 3D7)), sequence (Q8IBS5 whole entry, looked up): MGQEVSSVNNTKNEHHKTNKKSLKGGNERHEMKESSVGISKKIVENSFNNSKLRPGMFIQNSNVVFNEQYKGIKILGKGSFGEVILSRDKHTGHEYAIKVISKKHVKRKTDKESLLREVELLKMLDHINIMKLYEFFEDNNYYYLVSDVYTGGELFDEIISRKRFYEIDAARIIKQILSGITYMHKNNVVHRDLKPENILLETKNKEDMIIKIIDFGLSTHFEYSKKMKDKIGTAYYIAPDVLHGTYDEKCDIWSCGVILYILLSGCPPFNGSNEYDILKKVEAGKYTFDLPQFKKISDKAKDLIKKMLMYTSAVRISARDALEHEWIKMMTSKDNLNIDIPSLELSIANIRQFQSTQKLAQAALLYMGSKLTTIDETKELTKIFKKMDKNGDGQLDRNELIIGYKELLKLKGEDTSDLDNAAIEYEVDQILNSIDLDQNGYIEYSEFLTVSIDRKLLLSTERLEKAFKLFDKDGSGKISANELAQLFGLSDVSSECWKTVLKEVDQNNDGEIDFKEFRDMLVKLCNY

Protein kinase 7 (PK7), Plasmodium falciparum 3D7 (PF3D7_0213400), sequence (Q7YTF7 1-343): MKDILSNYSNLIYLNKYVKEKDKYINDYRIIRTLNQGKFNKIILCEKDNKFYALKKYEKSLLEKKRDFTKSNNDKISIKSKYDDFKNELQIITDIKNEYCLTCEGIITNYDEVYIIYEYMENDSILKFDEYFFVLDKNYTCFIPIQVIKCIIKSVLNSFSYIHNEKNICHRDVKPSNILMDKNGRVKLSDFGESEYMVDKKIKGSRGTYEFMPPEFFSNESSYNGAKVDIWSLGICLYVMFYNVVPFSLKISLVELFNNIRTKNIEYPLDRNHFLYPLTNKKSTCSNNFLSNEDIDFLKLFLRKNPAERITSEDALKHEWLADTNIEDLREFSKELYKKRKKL
L-lactate dehydrogenase (Plasmodium falciparum (isolate CDC / Honduras)), sequence (Q27743 whole entry, looked up): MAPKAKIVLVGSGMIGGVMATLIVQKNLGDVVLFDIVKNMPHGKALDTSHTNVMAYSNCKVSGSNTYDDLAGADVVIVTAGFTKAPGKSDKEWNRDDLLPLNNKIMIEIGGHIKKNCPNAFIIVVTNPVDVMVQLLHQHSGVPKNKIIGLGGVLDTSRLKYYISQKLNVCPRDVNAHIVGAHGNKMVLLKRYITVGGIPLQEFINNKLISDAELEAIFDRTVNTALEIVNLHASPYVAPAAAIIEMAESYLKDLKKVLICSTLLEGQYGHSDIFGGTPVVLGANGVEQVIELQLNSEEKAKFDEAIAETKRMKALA
Calcium-dependent protein kinase 1 (Plasmodium falciparum (isolate 3D7)), sequence (P62344 whole entry, looked up): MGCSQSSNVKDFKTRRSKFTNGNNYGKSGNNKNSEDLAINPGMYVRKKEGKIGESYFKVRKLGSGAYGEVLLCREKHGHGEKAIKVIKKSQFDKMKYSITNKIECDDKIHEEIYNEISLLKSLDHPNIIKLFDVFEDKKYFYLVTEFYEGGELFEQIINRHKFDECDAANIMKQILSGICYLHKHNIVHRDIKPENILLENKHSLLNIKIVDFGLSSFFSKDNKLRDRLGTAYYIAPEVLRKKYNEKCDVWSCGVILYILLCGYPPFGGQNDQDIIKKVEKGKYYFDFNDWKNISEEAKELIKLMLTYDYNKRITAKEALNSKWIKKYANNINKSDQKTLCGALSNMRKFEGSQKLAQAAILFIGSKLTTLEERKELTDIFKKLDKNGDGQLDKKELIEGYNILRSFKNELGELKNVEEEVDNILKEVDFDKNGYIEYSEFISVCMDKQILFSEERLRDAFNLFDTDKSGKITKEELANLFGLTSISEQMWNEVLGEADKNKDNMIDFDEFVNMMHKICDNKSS
Plasmodium falciparum protein kinase 6 (PK6, PF3D7_1337100), sequence (Q8IDW1 1-305): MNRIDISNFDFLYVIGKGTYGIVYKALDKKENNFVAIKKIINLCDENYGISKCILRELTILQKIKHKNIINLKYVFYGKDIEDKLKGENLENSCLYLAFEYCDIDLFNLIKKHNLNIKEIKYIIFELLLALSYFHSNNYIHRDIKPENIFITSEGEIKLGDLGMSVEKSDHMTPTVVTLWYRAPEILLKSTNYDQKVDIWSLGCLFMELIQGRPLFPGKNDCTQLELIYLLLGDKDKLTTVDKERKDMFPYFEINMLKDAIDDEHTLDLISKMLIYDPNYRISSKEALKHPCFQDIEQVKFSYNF

Row | Compound | growth inhibition [1] | inhibition [2] | inhibition [3] [%] | growth inhibition [4] | outcome [5] | outcome [6] | outcome [7] | outcome [8]
1 | CCc1cn2c3c(cc(C(=O)N[C@@H](Cc4cccc(Cl)c4)[C@H](O)CNC4CC4)cc13)N(C)S(=O)(=O)CC2 | 98% (active) | 10% | -1 | 98% (active) | inactive | inactive | inactive | inactive
2 | Cc1cc(-c2nc3ccc(CN4CCN(C)CC4)cc3[nH]2)nn1Cc1cc(Cl)ccc1OCc1ccccc1 | 52% (active) | 3% | 1 | 100% (active) | inactive | inactive | inactive | inactive
3 | CN1CCN(c2ccnc3cc4c(cc23)N(C(=O)Nc2ccc(-c3ccncc3)c3ccccc23)CC4)CC1 | 97% (active) | 10% | -2 | 101% (active) | inactive | inactive | inactive | inactive
4 | FC(F)(F)c1ccc2nc(-c3ccc(-c4cccc(CNCCc5cccnc5)c4)s3)[nH]c2c1 | 98% (active) | 26% | -3 | 101% (active) | inactive | inactive | inactive | inactive
5 | Cc1cccc2[nH]c(-c3cccc(-c4cccc(CN5CCN(c6ccncc6)CC5)c4)c3)nc12 | 96% (active) | 47% | -5 | 102% (active) | inactive | inactive | inactive | inactive
6 | c1ccc2c(NCCCCCCCNc3ccnc4ccccc34)ccnc2c1 | 94% (active) | 91% (active) | 1 | 101% (active) | inactive | inactive | inactive | inactive
7 | Cc1[nH]c(C)c(-c2ccc(CCc3ccc(F)cc3F)cc2)c(=O)c1Cl | 97% (active) | 5% | -4 | 98% (active) | inactive | inactive | inactive | inactive
8 | COCCN1CCN(Cc2ccc(-c3ccc(-c4nc5ccc(F)cc5[nH]4)cc3)cc2)CC1 | 99% (active) | 25% | -2 | 101% (active) | inactive | inactive | inactive | inactive
9 | CS(=O)(=O)c1cc2c(Nc3ccc(N4CCOCC4)cc3)c(C(N)=O)cnc2cc1Br | 89% (active) | -18% | -2 | 101% (active) | inactive | inactive | inactive | inactive
10 | Cc1nc(N)nc(N)c1OCCCOc1cccc(Cl)c1Cl | 95% (active) | 59% (active) | -2 | 93% (active) | inactive | inactive | inactive | inactive
11 | CC(=O)Nc1ccc([N+](=O)[O-])c2c(Br)cccc12 | -1% | -3% | -4 | 100% (active) | inactive | inactive | inactive | inactive
12 | CN1CCC(c2csc3ccc(NC(=O)Nc4ccc(-c5ccncc5)c5ccccc45)cc23)CC1 | 71% (active) | 8% | 0 | 98% (active) | inactive | inactive | inactive | inactive
13 | COc1ccc2c(NN=Cc3cccc(Cl)c3)ccnc2c1 | 94% (active) | 32% | -3 | 101% (active) | inactive | inactive | inactive | inactive
14 | COc1ccc(C2CCN(CCCCNC(=O)c3ccc(NC(=O)c4ccc(Cl)cc4)cc3)CC2)c(C)c1 | 35% | 22% | 2 | 98% (active) | inactive | inactive | inactive | inactive
15 | COc1ccc2nccc([C@@H](O)CN3CCC(NC(=O)c4ccc(Cl)c(Cl)c4)CC3)c2c1 | 57% (active) | 21% | -5 | 96% (active) | inactive | inactive | inactive | inactive
16 | CCn1ccc2c(N3CCCS3(=O)=O)cc(C(=O)N[C@@H](Cc3ccccc3)[C@H](O)CNC(C)(C)c3cccc(OC)c3)cc21 | 98% (active) | 20% | -8 | 99% (active) | inactive | inactive | inactive | inactive
17 | CC(C)(C)OC(=O)NCc1ccc(Nc2nnc(-c3cccc(OCC(=O)NCc4cc(C(F)(F)F)cc(C(F)(F)F)c4)c3)o2)cc1 | 19% | 32% | 1 | 90% (active) | inactive | inactive | inactive | inactive
18 | CCN1CCN(CCCCNc2c3ccccc3nc3ccccc23)CC1 | -5% | 22% | 8 | 100% (active) | inactive | inactive | inactive | inactive
19 | CC(C)(C)c1ccc(C(=O)Nc2ccc(NC(=O)c3ccc([N+](=O)[O-])o3)cc2)cc1 | 4% | -2% | 2 | 81% (active) | inactive | inactive | inactive | inactive
20 | Cc1cc(N)c2cc(NC(=O)c3cccc4ccccc34)ccc2n1 | 13% | 18% | 4 | 98% (active) | inactive | inactive | inactive | inactive

Row | Compound | growth inhibition [1] | inhibition [2] | inhibition [3] [%] | growth inhibition [4] | outcome [5] | outcome [6] | outcome [7] | outcome [8]
21 | Cc1ccccc1N1CCN(c2ccc(C(=O)Nc3ccccc3)cc2)CC1 | 91% (active) | 22% | -2 | 89% (active) | inactive | inactive | inactive | inactive
22 | CC(C)C[C@H](NC(=O)c1ccc(OCCN2CCOCC2)cc1)C(=O)N[C@H](/C=N/NC(=O)OC(C)(C)C)CCc1ccccc1 | 87% (active) | 8% | -4 | 96% (active) | inactive | inactive | inactive | inactive
23 | CCCNCc1ccc(-c2ccc(CN(CCOC)C(=O)c3cnc(C)cn3)cc2)nc1 | 14% | -3% | -4 | 81% (active) | inactive | inactive | inactive | inactive
24 | COc1ccccc1C(C)NCC(=O)Nc1ccccc1Sc1ccccc1 (configuration not stated) | 7% | -7% | -1 | 89% (active) | inactive | inactive | inactive | inactive
25 | CCCNC(=O)CN1CN(c2ccccc2)C2(CCN(C(=O)c3ccc(C(C)(C)C)cc3)CC2)C1=O | 98% (active) | 0% | 0 | 99% (active) | inactive | inactive | inactive | inactive
26 | N#Cc1cccc(-c2cnc(N)c(-c3nc4ccc(S(N)(=O)=O)cc4[nH]3)c2)c1 | 99% (active) | 16% | -5 | 100% (active) | inactive | inactive | inactive | inactive
27 | CCOC(=O)c1cc(C(=O)OC)c2ccccn12 | 2% | 44% | -2 | 97% (active) | inactive | inactive | inactive | inactive
28 | COc1ccc2nc3cc(Cl)ccc3c(NCCCCN3CCNCC3)c2c1 | 75% (active) | 29% | -5 | 102% (active) | inactive | inactive | inactive | inactive
29 | COc1ccccc1CCNc1nc(C)cc(N[C@@H](CC(C)C)C(=O)NCc2cccc(F)c2)n1 | 79% (active) | 20% | -3 | 94% (active) | inactive | inactive | inactive | inactive
30 | Cc1cc(O)c(C(C)C)cc1C1(c2cc(C(C)C)c(O)cc2C)OC(=O)c2ccccc21 | 18% | 8% | -3 | 95% (active) | inactive | inactive | inactive | inactive
31 | COc1ccc(C)cc1NC(=O)CSc1nc2cccnc2n1C1CCCCC1 | 78% (active) | 14% | -8 | 89% (active) | inactive | inactive | inactive | inactive
32 | Oc1ccc(Br)cc1-c1nc2ccc(Cl)cc2nc1-c1cc(Br)ccc1O | 64% (active) | -4% | 5 | 100% (active) | inactive | inactive | inactive | inactive
33 | c1ccc(-c2nc(Nc3ccncc3)sc2-c2ccccc2)cc1 | 18% | -5% | 1 | 97% (active) | inactive | inactive | inactive | inactive
34 | Cc1[nH]c(C)c(-c2ccc(-c3ccc(Cl)cc3)nc2)c(=O)c1Cl | 96% (active) | 8% | 3 | 95% (active) | inactive | inactive | inactive | inactive
35 | CN(C)Cc1cccc2[nH]c(-c3csc(Cc4cc(Cl)ccc4OCc4ccccc4)n3)nc12 | 77% (active) | 14% | -2 | 100% (active) | inactive | inactive | inactive | inactive
36 | N=C1C=C(N)C(=O)c2ccccc21 | 85% (active) | 99% (active) | -2 | 81% (active) | inactive | inactive | inactive | inactive
37 | c1ccc2c(CNc3ccnc(NCc4cccc5ccccc45)n3)cccc2c1 | 71% (active) | 51% (active) | 3 | 99% (active) | inactive | inactive | inactive | inactive
38 | CN1CCC(C(=O)Nc2ccc(-c3ccc(-c4nc5ccccc5[nH]4)s3)cc2)CC1 | 22% | 30% | 3 | 99% (active) | inactive | inactive | inactive | inactive
39 | CN(C)CCN(C)Cc1ccc(-c2cccc(-c3nc4ccccc4[nH]3)c2)cc1 | 78% (active) | 46% | -1 | 101% (active) | inactive | inactive | inactive | inactive

Source: PubChem BioAssay
